A short description of test [1]: antimalarial activity against Dd2 strain (AID 2302;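 active = growth inhibition above 50% at the single 2 µM test dose, taken to imply half-maximal potency below 2 µM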;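 also: 0% = DMSO untreated growth and 100% = chloroquine plus artemisinin killed control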). The following applies: P. falciparum Dd2 in RBCs, LDH growth readout, 72 h; at 2 µM; stronger effect = higher value.
The nature of test [2]: human hepatoma cell viability loss – ATP luminescence, cytotoxicity control for P. falciparum antimalarial project, primary screen (AID 2303;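 active = inhibition above 50%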;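 also: 0% = DMSO wells and 100% = digitonin-killed cells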). The following applies: HepG2 viability, 24-48 h, at 10 µM, stronger effect = higher value.
The target in test [3] is L-lactate dehydrogenase (Plasmodium falciparum (isolate CDC / Honduras)) (UniProt Q27743). The experiment in a line: PfLDH activity inhibition – cell lysate, 3D7 strain, counter-screen for P. falciparum growth inhibition project (AID 2304).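 Also: 0% = vehicle and 100% = reference inhibitor.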 As to conditions: P. falciparum 3D7 crude extract, LDH APAD/NBT absorbance; at 2 µM; stronger effect = higher value.
Chain of L-lactate dehydrogenase (Plasmodium falciparum (isolate CDC / Honduras)) (Q27743 whole entry, looked up): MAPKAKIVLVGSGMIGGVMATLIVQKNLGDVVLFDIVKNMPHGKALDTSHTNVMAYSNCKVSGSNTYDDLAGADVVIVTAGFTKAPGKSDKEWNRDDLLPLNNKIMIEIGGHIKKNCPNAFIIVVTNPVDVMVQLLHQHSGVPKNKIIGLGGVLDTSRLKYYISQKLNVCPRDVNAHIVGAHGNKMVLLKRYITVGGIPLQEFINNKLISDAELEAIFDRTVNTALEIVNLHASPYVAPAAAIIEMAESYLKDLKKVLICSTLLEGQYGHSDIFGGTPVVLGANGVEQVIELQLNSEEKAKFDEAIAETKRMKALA
The nature of test [4]: inhibition of 3D7 malaria parasite growth – strain 3D7 (AID 2306).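 Also: 0% = DMSO wells and 100% = chloroquine plus artemisinin control wells.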 The following applies: P. falciparum 3D7 erythrocytic growth, LDH absorbance, 72 h; at 2 µM; stronger effect = higher value.
In test [5] the target is Calcium-dependent protein kinase 1 (Plasmodium falciparum (isolate 3D7)) (UniProt P62344). As to the kind of experiment: PfCDPK1 kinase inhibitors, biochemical, TCAMS library (AID 1159585; cut-off not given, nearly all actives have IC50 up to about 0.98 µM;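 also: inhibitors leave more ATP so luminescence rises with inhibition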). The following applies: recombinant PfCDPK1, Kinase-Glo ATP depletion luminescence.
Chain of Calcium-dependent protein kinase 1 (Plasmodium falciparum (isolate 3D7)) (P62344 whole entry, looked up): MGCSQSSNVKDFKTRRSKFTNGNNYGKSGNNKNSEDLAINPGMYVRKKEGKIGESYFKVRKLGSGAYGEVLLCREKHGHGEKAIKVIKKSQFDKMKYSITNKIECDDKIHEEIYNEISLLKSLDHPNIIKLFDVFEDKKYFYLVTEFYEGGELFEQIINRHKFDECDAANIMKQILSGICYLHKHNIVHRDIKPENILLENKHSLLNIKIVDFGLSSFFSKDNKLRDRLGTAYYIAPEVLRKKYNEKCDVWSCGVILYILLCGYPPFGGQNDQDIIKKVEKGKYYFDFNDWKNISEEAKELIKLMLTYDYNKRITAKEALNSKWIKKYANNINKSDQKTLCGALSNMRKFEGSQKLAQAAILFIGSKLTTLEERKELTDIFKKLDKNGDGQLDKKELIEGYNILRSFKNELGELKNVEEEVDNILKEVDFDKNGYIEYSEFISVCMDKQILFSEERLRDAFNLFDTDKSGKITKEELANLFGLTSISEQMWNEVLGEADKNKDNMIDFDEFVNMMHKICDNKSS
In test [6] the target is Plasmodium falciparum protein kinase 6 (PK6, PF3D7_1337100) (UniProt Q8IDW1). As to the kind of experiment: PfPK6 kinase inhibitors, biochemical, TCAMS library (AID 1159586). The following applies: recombinant PfPK6, Kinase-Glo ATP depletion luminescence.
Chain of Plasmodium falciparum protein kinase 6 (PK6, PF3D7_1337100) (Q8IDW1 1-305): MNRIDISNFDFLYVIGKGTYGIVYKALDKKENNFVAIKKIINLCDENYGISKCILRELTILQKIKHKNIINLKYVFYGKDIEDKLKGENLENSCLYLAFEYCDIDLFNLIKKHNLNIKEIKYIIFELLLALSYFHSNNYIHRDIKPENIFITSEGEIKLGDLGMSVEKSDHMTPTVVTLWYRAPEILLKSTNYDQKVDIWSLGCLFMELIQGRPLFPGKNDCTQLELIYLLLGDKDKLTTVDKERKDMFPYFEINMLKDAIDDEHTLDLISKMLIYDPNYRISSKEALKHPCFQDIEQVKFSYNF
The target of test [7] is Protein kinase 7 (PK7), Plasmodium falciparum 3D7 (PF3D7_0213400) (UniProt Q7YTF7). The experiment in a line: inhibition of Plasmodium PK7 catalytic activity – biochemical, TCAMS antimalarial set, Kinase-Glo luminescence (AID 1159587). The following applies: recombinant PfPK7, Kinase-Glo ATP depletion luminescence.
Chain of Protein kinase 7 (PK7), Plasmodium falciparum 3D7 (PF3D7_0213400) (Q7YTF7 1-343): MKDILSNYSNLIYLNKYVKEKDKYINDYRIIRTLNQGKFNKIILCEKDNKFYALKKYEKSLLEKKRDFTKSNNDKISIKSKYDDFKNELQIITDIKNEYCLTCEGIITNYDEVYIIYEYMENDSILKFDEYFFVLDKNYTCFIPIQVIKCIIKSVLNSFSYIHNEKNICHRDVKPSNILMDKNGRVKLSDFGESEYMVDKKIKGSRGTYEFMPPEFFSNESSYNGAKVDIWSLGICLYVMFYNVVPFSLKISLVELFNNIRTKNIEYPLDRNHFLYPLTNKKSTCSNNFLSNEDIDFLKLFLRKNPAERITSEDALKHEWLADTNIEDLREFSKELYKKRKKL
Test [8] concerns the target Calcium-dependent protein kinase 4 (Plasmodium falciparum (isolate 3D7)) (UniProt Q8IBS5). The experiment in a line: PfCDPK4 kinase inhibitors, biochemical, TCAMS library (AID 1159588; cut-off not given, nearly all actives have IC50 up to about 0.91 µM). The following applies: recombinant PfCDPK4, Kinase-Glo ATP depletion luminescence.

Unmarked numbers belong to inactive results. For part of these data: Measured potencies and affinities stand elsewhere. The source made the active and inactive calls. Unless noted, no rule for the calls is given here.

Chain of Calcium-dependent protein kinase 4 (Plasmodium falciparum (isolate 3D7)) (Q8IBS5 whole entry, looked up): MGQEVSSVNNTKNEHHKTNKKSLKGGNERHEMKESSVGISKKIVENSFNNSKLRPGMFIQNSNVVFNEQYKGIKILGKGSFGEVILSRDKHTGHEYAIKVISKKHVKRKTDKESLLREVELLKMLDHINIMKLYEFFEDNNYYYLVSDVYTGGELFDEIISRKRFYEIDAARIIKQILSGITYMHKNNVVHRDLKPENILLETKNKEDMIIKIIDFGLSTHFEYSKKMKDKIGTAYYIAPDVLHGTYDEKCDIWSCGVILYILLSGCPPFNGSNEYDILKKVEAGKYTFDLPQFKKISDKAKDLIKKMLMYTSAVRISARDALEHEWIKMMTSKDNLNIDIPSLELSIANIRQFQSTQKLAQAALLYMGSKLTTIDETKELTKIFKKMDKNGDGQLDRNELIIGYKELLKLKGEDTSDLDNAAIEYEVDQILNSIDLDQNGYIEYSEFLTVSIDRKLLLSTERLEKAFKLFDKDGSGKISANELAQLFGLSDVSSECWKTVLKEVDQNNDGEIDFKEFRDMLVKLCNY

Consider `COc1ccc(-c2nc(NC(=O)Cc3cccc(OC)c3)sc2C)cc1`, for which the figures for the growth inhibition in test [1] and in test [4] were 77% (active) and 101% (active), respectively. For the same molecule, the inhibition in test [2] is 1%; in test [3] it was -3%. For the same molecule, the result in test [5], in test [6], in test [7] and in test [8] was inactive.

As for `COc1ccc(-c2ccc(NC(=O)c3cccc(F)c3)cc2)cc1CN1CCCN(C)CC1`, the growth inhibition was 49% in test [1] and 100% (active) in test [4]. Besides, the figures for the inhibition in test [2] and in test [3] were 32% and -1%, respectively. Moreover, the result in test [5], in test [6], in test [7] and in test [8] was inactive.

In the case of `O=C(/C=C/c1ccc(Cl)c(Cl)c1)N1CCC(CN2CCC(c3nc4ccccc4n3CCCO)CC2)CC1`, the values for the growth inhibition in test [1] and in test [4] were -4% and 96% (active), respectively. Moreover, the inhibition was 60% (active) in test [2] and -8% in test [3]. The outcome in test [5], in test [6], in test [7] and in test [8] was inactive.

Regarding `CCCCCCCN1CCC(CCNc2ccnc3ccc(OC)cc23)CC1`, the growth inhibition in test [1] is 86% (active); in test [4], 84% (active). Further, the inhibition is 5% in test [2] and -2% in test [3]. Further, the result in test [5], in test [6], in test [7] and in test [8] was inactive.

`OC(CNc1ccnc(Nc2ccc(Cl)cc2)n1)c1ccc(C(F)(F)F)cc1` (centres undefined): the values for the growth inhibition in test [1] and in test [4] were 94% (active) and 101% (active), respectively. Besides, the inhibition in test [2] is -2%; in test [3], -6%. Also, the outcome in test [5], in test [6], in test [7] and in test [8] was inactive.

`Nc1ccc2[nH]cc(C3CCN(CCC4CCN(C(=O)/C=C/c5ccc(Cl)c(Cl)c5)CC4)CC3)c2n1`: the values for the growth inhibition in test [1] and in test [4] were 78% (active) and 100% (active), respectively. Moreover, the inhibition in test [2] was 27%; in test [3] it was 0%. Besides, the outcome in test [5], in test [6], in test [7] and in test [8] was inactive.

For `Cn1cncc1C(=O)Nc1cccc(-c2ccc(-c3nc4ccc(F)cc4[nH]3)cc2)c1`, the figures for the growth inhibition in test [1] and in test [4] were 31% and 101% (active), respectively. In addition, the inhibition is -1% in test [2] and -2% in test [3]. For the same molecule, the outcome in test [5], in test [6], in test [7] and in test [8] was inactive.

On to `Cc1cc2[nH]c(-c3ccc(C(=O)NCCCN4CCN(c5cccc(Cl)c5)CC4)cc3)nc2cc1Cl`, for which the growth inhibition is 73% (active) in test [1] and 98% (active) in test [4]. For the same molecule, the inhibition was 1% in test [2] and 6% in test [3]. Moreover, the outcome in test [5], in test [6], in test [7] and in test [8] was inactive.

For the molecule `Cc1ccc(NC(=O)c2ccc3ncccc3c2)cc1OC1CCN(CCC(C)C)CC1`, the growth inhibition in test [1] is 48%; in test [4], 94% (active). Also, the inhibition in test [2] was 2%; in test [3], -4%. Also, the result in test [5], in test [6], in test [7] and in test [8] was inactive.

Turning to `Cc1cc(N)nc2ccc(-c3ccc(CN)cc3)cc12`, the growth inhibition in test [1] is 93% (active); in test [4], 100% (active). The inhibition in test [2] was 4%; in test [3], -3%. The result in test [5], in test [6], in test [7] and in test [8] was inactive.

Take `COCCCNc1nc2cc(OC)c(OC)cc2c2nc(-c3ccccc3)nn12`: the growth inhibition is 97% (active) in test [1] and 95% (active) in test [4]. Moreover, the inhibition in test [2] was 6%; in test [3], -6%. Further, the outcome in test [5], in test [6], in test [7] and in test [8] was inactive.

With `CN(CC(=O)Nc1cc(C(F)(F)F)ccc1-n1cncn1)Cc1ccc2ccccc2c1`, the growth inhibition was 99% (active) in test [1] and 98% (active) in test [4]. Also, the values for the inhibition in test [2] and in test [3] were 18% and 3%, respectively. Further, the result in test [5], in test [6], in test [7] and in test [8] was inactive.

With `CN(c1ccc(F)cc1)S(=O)(=O)c1ccc(Cl)c(C(=O)Nc2cccc(C#N)c2)c1`, the growth inhibition is 58% (active) in test [1] and 95% (active) in test [4]. Moreover, the inhibition was 5% in test [2] and -4% in test [3]. Moreover, the outcome in test [5], in test [6], in test [7] and in test [8] was inactive.

For `NCC1CCCN1Cc1ccc(-c2ccc(-c3nc4ccccc4[nH]3)s2)cc1` (centres undefined), the figures for the growth inhibition in test [1] and in test [4] were 97% (active) and 98% (active), respectively. In addition, the inhibition is 17% in test [2] and -6% in test [3]. For the same molecule, the result in test [5], in test [6], in test [7] and in test [8] was inactive.

Regarding `CC(C)C(=O)NC(c1cccs1)c1cc(Cl)c2cccnc2c1O` (centres undefined), the growth inhibition in test [1] and in test [4] was 91% (active) each time. Moreover, the results for the inhibition in test [2] and in test [3] were 23% and -2%, respectively. In addition, the result in test [5], in test [6], in test [7] and in test [8] was inactive.

Regarding `Cc1nc2nc(N)nc(N)c2c(C)c1Cc1c(Cl)cccc1Cl`, the growth inhibition in test [1] was 5%; in test [4], 94% (active). Besides, the inhibition is 7% in test [2] and -1% in test [3]. The result in test [5], in test [6], in test [7] and in test [8] was inactive.

On to `CNCCNC(=O)C1Cc2c([nH]c3c(C)cccc23)C(c2ccc(Cl)c(Cl)c2)N1` (centres undefined), for which the growth inhibition was 60% (active) in test [1] and 102% (active) in test [4]. For the same molecule, the inhibition in test [2] is 13%; in test [3], -5%. Moreover, the result in test [5], in test [6], in test [7] and in test [8] was inactive.

Regarding `Cc1cnc(N2CCN(CCCN3CCCC3)CC2)nc1Oc1ccc(-n2ccnc2)cc1`, the growth inhibition was 82% (active) in test [1] and 99% (active) in test [4]. The inhibition in test [2] was 12%; in test [3], 4%. In addition, the result in test [5], in test [6], in test [7] and in test [8] was inactive.

(Values after PubChem BioAssay.)
